Screening results as filed in PubChem.
Compounds with a hit are over-represented: about 6.9% of the library has one in this group of screens.
SW480 rereplic: A quantitative high throughput screen for small molecules that induce DNA re-replication in SW480 colon adenocarcinoma cells. Potency, µM (titrated, usually from 46.1 µM), without a hit: at the highest dose re-replication activation, hits mostly activators. 1.8% of 340,000 active. AID 624297, 2012. SW480 DNA re-replication, Hoechst DNA content imaging, 48 h; further: potency means the concentration at half of the fitted maximal effect; % of control where 0% means no effect; nearly all actives have a fitted effect of over 55% in size
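Cells (250 per well) received 23 nL compound or DMSO by pin tool and were kept 48 hr at 37 C, 5% CO2. Nuclei were then stained with Hoechst for 40 min and scanned for DNA content.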
Giardia killer: Small Molecules that selectively kill Giardia lamblia: qHTS | Giardia lamblia trophozoite viability | activity change, % at 7.66 µM, hits read low | 0.15% of 340,000 active; in the data active means activity change below about -80%; inconclusive means between about -30% and that limit;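 further: parasites exposed to compound for two days anaerobically before the ATP read; on the % scale 0 is the no-effect control and ±100 the full control effect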
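Trophozoites 100 cells/well + cpd; 48 hrs, 37 deg C, anaerobic. ATPLite 1-Step added, 15-30 min RT, luminescence read (ATP-based viability).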
KB-V1 MDR tox: qHTS assay for MDR1-selective chemotherapeutics: Primary screen using the drug-selected MDR subline cells KB-V1. Potency, µM (top dose mostly 46.1 µM), actives largely listed as cytotoxic. KB-V1 MDR cells viability, CellTiter-Glo, 72 h. 3.4% of 400,000 active. AID 1347076, 2019; further: potency means the concentration at half of the fitted maximal effect; on the % scale 0 is the no-effect control and ±100 the full control effect; nearly all actives have a fitted effect of over 60% in size
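Drug-selected KB-V1 cells, grown in DMEM lacking phenol red with 10% FBS, receive compound titrations; after three days at 37 degrees C, surviving cell ATP is quantified by CellTiter-Glo luminescence and responses normalized and curve-fitted.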
MCF10A rerep: A quantitative high throughput screen for small molecules that induce DNA re-replication in MCF 10a normal breast cells; MCF 10A DNA re-replication, Hoechst nuclear intensity, 48 h; Potency, µM (highest dose often 46.1 µM), inactives show at the highest dose activity, positive = re-replication, usual class: activators; AID 624296, 2012; 2.9% of 350,000 active; further: potency means the concentration at half of the fitted maximal effect; % of control where 0% means no effect; nearly all actives have a fitted effect of over 50% in size
KB-3-1 tox: qHTS assay for MDR1-selective chemotherapeutics: Primary screen using the parental adenocarcinoma cell KB-3-1. KB-3-1 viability, CellTiter-Glo ATP luminescence, 72 h. Potency, µM (highest dose often 46.1 µM), actives largely listed as cytotoxic. 1.4% of 400,000 active; further: potency means the concentration at half of the fitted maximal effect; on the % scale 0 is the no-effect control and ±100 the full control effect; nearly all actives have a fitted effect of over 60% in size
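KB-3-1 parental drug-naive adenocarcinoma cells in DMEM/10% FBS, incubated 72 h at 37 C with pin-transferred compounds across a concentration series. Viability by CellTiter-Glo luminescence; concentration-response curves fitted after normalization.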
S-ASM inh: Inhibitors of Secretory Acid Sphingomyelinase (S-ASM): qHTS; Sphingomyelin phosphodiesterase (Homo sapiens), P17405; placental ASM, HMU-PC fluorogenic substrate, 60 min; Potency, µM (highest dose often 57.5 µM), without a hit: at the highest dose activity change, negative = inhibition, hits mostly inhibitors; 0.006% of 340,000 active; AID 504937, 2011; further: potency means the concentration at half of the fitted maximal effect
Target sequence (P17405 47-631 limits assumed): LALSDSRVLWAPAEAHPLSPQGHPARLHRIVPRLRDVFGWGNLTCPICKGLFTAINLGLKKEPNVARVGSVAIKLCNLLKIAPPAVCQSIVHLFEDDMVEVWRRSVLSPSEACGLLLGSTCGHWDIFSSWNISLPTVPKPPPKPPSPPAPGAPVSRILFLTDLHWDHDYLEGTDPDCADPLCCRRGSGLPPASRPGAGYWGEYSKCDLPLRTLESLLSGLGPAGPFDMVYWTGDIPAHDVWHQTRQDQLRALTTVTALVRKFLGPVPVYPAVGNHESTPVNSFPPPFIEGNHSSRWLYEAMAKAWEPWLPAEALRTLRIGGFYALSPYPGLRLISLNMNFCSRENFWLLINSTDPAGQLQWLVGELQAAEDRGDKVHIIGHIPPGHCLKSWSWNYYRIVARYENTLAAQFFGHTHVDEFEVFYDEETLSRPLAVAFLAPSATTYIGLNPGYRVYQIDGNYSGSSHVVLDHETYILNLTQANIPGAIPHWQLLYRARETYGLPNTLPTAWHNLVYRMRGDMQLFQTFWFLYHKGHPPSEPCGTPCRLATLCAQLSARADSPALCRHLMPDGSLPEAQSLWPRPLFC
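HMU-PC0 cleavage (9 uM final) by human placental ASM, 60 min at 37 °C following 10 min compound exposure at RT; stopped at pH 10, fluorescence Ex 386/Em 447 nm.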
Numbers without * were called inactive; i = inactive; ? = inconclusive; . = no result given; [ ] = remark or other dose. Unless noted, the call rests on the fitted dose curve; in most records, active means well fitted curve in the direction sought with a large enough effect; inconclusive means small, poorly fitted or top-dose-only effect, or another doubt; inactive means no such curve, though single readings can be large; an effect the other way counts as inactive or inconclusive.

SMILES	SW480 rereplic	Giardia killer	KB-V1 MDR tox	MCF10A rerep	KB-3-1 tox	S-ASM inh
O=S(=O)(c1cccc2ccccc12)N1CCN(c2nc(-c3cccs3)nc3ccccc23)CC1	.	7	.	.	.	.
Cc1nnc(NC(=O)CSc2nc(C(C)C)nc3ccccc23)s1	?	8	?	2%	i	3%
CCN(CC)CCCN1C(=O)C(O)=C(C(=O)c2cc3cccc(OC)c3o2)C1c1ccncc1 (centres undefined)	-2%	3	i	?	i	-1%
Cc1ccc(C(=O)NCc2ccc(N3CCN(C)CC3)cc2)cc1C	2%	2	?	1.6µM*	i	-2%
CCC(c1nnnn1Cc1ccccc1)N(Cc1ccccc1)Cc1cc2cc(C)ccc2[nH]c1=O (centres undefined)	.	-3	i	.	i	.
COc1cccc(OC)c1-c1cc(CCCc2cc(-c3c(OC)cccc3OC)nc3ccccc23)c2ccccc2n1	.	.	?	.	i	.
COc1ccc(S(=O)(=O)N(C)CC(=O)Nc2ccccc2C(F)(F)F)cc1Cl	-1%	6	15µM*	-10%	i	-2%
Cc1cc(C)c(S(=O)(=O)Nc2cnc3ccccc3c2)c(C)c1	3%	-5	15µM*	13%	i	3%
Cc1ccc(NC(=O)C2CCN(C(=O)[C@@H]3Cc4ccccc4CN3)CC2)cc1	3%	-8	i	1%	i	2%
CC(Sc1nnnn1-c1ccc(Cl)cc1)C(=O)NCC(=O)Nc1ccc(F)c(F)c1F (centres undefined)	2%	1	16µM*	14%	i	-3%
ClCCn1cnc2c(SCc3ccccc3Cl)ncnc21	8%	-4	?	9%	?	-10%
Cc1oc2c(O)c(O)ccc2c(=O)c1-c1cnn(-c2ccccc2)c1	?	-8	3.7µM*	20%	i	-17%
Cn1c(N=Nc2ccccc2)nc2ccccc21	?	?	8.2µM*	?	i	-7%
CSc1nnc(NC(=O)c2nc(S(=O)(=O)Cc3cccc(C)c3)ncc2Cl)s1	21%	-1	?	2.1µM*	16µM*	-2%
CC(=O)NC(Cc1cccc(C)c1)C(=O)NC1CCN(c2ncccc2[N+](=O)[O-])CC1 (centres undefined)	-3%	?	15µM*	-4%	i	-9%
Cc1cc(N2CCCC2)nc2ccc(NC(=S)NC(C)C)cc12	?	-3	i	?	i	i
Nc1cc(N)cc(N)c1	.	.	i	.	i	.
Cc1ccccc1CS(=O)(=O)CCC(=O)NCCN1CCN(c2cccc(Cl)c2)CC1	-124%	-4	10µM*	0%	i	4%
O=S(=O)(Nn1cnnc1)c1ccc(F)cc1	27%	-4	i	2.3µM*	i	6%
COc1ccccc1CNC(=O)c1ccc(S(=O)(=O)N2CCCC2)cc1	-2%	2	i	-22%	i	0%
Cc1cccc(C(C)C)c1NC(=O)c1ccc2c(c1)CCN2S(C)(=O)=O	.	.	i	.	i	.
O=C1NC(c2cccc3ccccc23)Nc2ccccc21 (centres undefined)	?	1	0.65µM*	0.92µM*	0.41µM*	30%
CC(C)(C)c1nc(SCC(=O)Nc2nc3c(s2)CCCC3)c2ccccc2n1	-6%	6	?	2%	i	-7%
Cc1ccc(C)c(NC(=O)CN(C)S(=O)(=O)c2cccc3nsnc23)c1	.	.	i	.	i	.
COc1ccc(C2NC(=O)c3ccccc3N2)cc1OC (centres undefined)	-7%	-1	i	?	i	57%
SMILES	SW480 rereplic	Giardia killer	KB-V1 MDR tox	MCF10A rerep	KB-3-1 tox	S-ASM inh
O=C(COc1cccnc1[N+](=O)[O-])Nc1cccc2ccccc12	-4%	?	i	-3%	i	-1%
O=C(Nc1ncc([N+](=O)[O-])s1)c1cccc([N+](=O)[O-])c1	1%	-93*	?	1%	i	-7%
N#CC1=C(S)N(c2ccccc2)C(c2ccc(-c3cccc(Cl)c3)o2)NC1=O (centres undefined)	23µM*	-15	i	?	i	-4%
CCCCc1c(-c2ccccc2OC)ncn1CCc1ccccc1OC	.	.	8.2µM*	.	?	.
Cc1nn(-c2cc(N3CCCCC3)ccc2N)c(=O)c2ccccc12	0%	-2	i	-1%	i	0%
O=c1n2c(c(O)n1C1CCCCC1)C(c1ccccc1)=Nc1ccccc1C2	.	.	16µM*	.	i	.
O=S(=O)(c1ccccc1)c1nc(-c2ccccc2Cl)oc1NCCCN1CCOCC1	?	3	i	?	i	-5%
CC(=O)c1c(O)c(C)c(O)c2c1OC1=CC(=O)C(C(C)=O)C(=O)[C@@]12C (some centres undefined)	3%	-21	i	3.7µM*	?	1%
O=C(NNC1=C(C(=O)C(F)(F)F)CCC1)c1ccccc1O	-3%[9.22 µM]	-20	i	?	?	5%
Cc1[nH]c2ccccc2c1/C=C(\C#N)S(=O)(=O)c1ccccc1	-1%	8	i	3%	i	-21%
Cc1sc2ncnc(N(C)Cc3ccco3)c2c1C	-1%	-14	?	-7%	i	-1%
CCn1c(C(=O)NCc2ccc(OC)cc2)cc2sc(Cl)cc21	.	.	i	.	i	.
COc1ccc(-c2cc(CNC(=O)CCl)on2)cc1	?	-18	i	?	?	2%
CC(C)C[C@H](N)c1nnc(SCc2ccc(Cl)cc2)o1	-7%	9	i	-13%	i	3%
CSc1ccccc1OCc1cc(C(=O)N2CCN(C3CCCC3)C(=O)C2)no1	-3%	2	15µM*	1%	i	.
O=C(N/N=C/c1ccccc1F)c1ccc(COc2ccccc2Cl)o1	-2%	35	18µM*	?	i	-9%
COc1ccc2[nH]c(S(=O)Cc3ncc(C)c(OC)c3C)nc2n1 (centres undefined)	-2%	.	.	?	.	.
CCN(C(=O)COC(=O)/C=C/c1c(C)nn(Cc2ccc(C)cc2)c1C)C1CCS(=O)(=O)C1 (centres undefined)	16µM*	18	i	-3%[9.22 µM]	i	3%
Cc1nnc(NC(=O)CSCc2cc(=O)c3cc(Cl)ccc3[nH]2)s1	.	.	?	.	i	.
